Screening data from PubChem.
Shown are actives, neighbours in structure and some others; about 10% of the full set was active somewhere.
Six1-Eya2 inh = qHTS Assay for Inhibitors of the Six1/Eya2 Interaction; Homeobox protein SIX1 (Homo sapiens) + Protein phosphatase EYA2 (Homo sapiens), …; AlphaScreen GST-Six1/His-Eya2 binding, biochemical; stronger effect = lower value; activity change, % (concentration not given with the values); 0.56% of 360,000 active; in the data active = activity change below about -65%; inconclusive = mostly about -30% to -63%
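AlphaScreen with GST-Six1 and His-Eya2 (5X mix: 250 nM and 500 nM), glutathione donor and nickel acceptor beads; buffer 50 mM Tris pH 8.0, 300 mM NaCl, 1 mM TCEP; 1 h at 37 C in the dark.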
BAZ2B block = qHTS Assay for Inhibitors of BAZ2B. Bromodomain adjacent to zinc finger domain protein 2B (Homo sapiens), Q9UIF8. AlphaScreen BAZ2B-H3K14Ac peptide displacement. Potency, µM (titrated, usually from 114 µM), usual class: inhibitors. 4.4% of 360,000 active. AID 504333, 2011; note: nearly all actives have a fitted effect of over 60% in size
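AlphaScreen displacement of biotin-H3(5-23)K14Ac peptide (50 nM final) from BAZ2B (50 nM final) in PBS pH 7.4, 0.01% Tween-20; complex preformed 30 min RT, then compounds (top 110 uM) 30 min RT, beads 20 min dark.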
HP1b chromo inh = HTS for Inhibitors of HP1-beta Chromodomain Interactions with Methylated Histone Tails. AID 540317, 2011. Chromobox protein homolog 1 (Homo sapiens), P83916. 0.56% of 390,000 active. AlphaScreen HP1-beta / biotin-H3K9me3 peptide binding. Potency, µM (top dose mostly 114 µM), hits mostly inhibitors; note: nearly all actives have a fitted effect of over 70% in size
Target sequence (P83916 whole entry, looked up): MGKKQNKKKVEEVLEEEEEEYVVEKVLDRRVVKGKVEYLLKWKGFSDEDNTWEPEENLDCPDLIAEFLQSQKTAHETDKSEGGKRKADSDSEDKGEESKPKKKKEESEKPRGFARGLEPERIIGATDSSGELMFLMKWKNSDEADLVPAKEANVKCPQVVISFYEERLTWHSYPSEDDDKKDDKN
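AlphaScreen: HP1-beta (50 nM) preformed 30 min with biotin-H3(1-18)K9me3 peptide (50 nM) in PBS pH 7.4, 0.01% Tween-20. Compound added for 30 min at RT, then streptavidin donor/nickel chelate acceptor beads (10 ug/mL) for 30 min.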
G9a inh = qHTS Assay for Inhibitors of Histone Lysine Methyltransferase G9a; Histone-lysine N-methyltransferase EHMT2 (Homo sapiens), Q96KQ7; G9a H3K9 monomethylation, AlphaScreen, 2 h; Potency, µM (series often up to 102 µM), actives largely listed as inhibitors; 8.8% of 350,000 active; AID 504332, 2011; note: nearly all actives have a fitted effect of over 75% in size
Target sequence (Q96KQ7 913-1193 limits assumed): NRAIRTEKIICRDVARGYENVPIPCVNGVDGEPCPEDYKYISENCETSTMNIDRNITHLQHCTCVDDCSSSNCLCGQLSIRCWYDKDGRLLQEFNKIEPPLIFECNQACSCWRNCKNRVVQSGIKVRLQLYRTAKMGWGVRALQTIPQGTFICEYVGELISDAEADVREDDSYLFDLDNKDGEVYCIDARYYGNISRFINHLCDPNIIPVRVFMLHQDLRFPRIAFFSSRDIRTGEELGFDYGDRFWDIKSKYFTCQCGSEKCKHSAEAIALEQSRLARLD
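Using a bead-based AlphaScreen, monomethylated H3K9 product from 2 h room-temperature reactions (G9a 20 nM, peptide 500 nM, SAM 20 uM) was detected with 0.5 ug/mL rabbit anti-H3K9me1 antibody.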
CtBP-E1A inh = qHTS Assay for Inhibitors of the CtBP/E1A Interaction; CtBP / adenovirus E1A interaction (AlphaScreen); AID 651724, 2012; AlphaScreen GST-E1A/His-CtBP binding, 1536-well; stronger effect = lower value; activity change, % (test concentration not listed); 0.49% of 340,000 active; in the data active = activity change below about -65%; inconclusive = mostly about -30% to -63%
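Protein mix (5X: 125 nM each GST-E1A, His-CtBP) was incubated with pinned compound 2 h at 37 deg C in dark, in 50 mM Tris pH 8.0 buffer with 300 mM NaCl. Glutathione donor and nickel acceptor beads followed; AlphaScreen signal read after 1 h.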
JMJD2A Tudor inh = qHTS Assay for Inhibitors of JMJD2A-Tudor Domain. AID 504339, 2011. Potency, µM (highest dose often 114 µM), usual class: inhibitors. 4.4% of 390,000 active. AlphaScreen JMJD2A-Tudor / H3K4me3 peptide binding; note: nearly all actives have a fitted effect of over 50% in size
Hits are given with their value; . = inactive; ? = inconclusive; / = not tested or not shown; [ ] = another dose, or the depositor's remark. Unless noted, calls come from the whole dose curve; as a rule, active = well fitted inhibition curve with a large enough effect; inconclusive = small, poorly fitted or top-dose-only effect; inactive = no such curve, though single readings can be large or run the other way.

SMILES | Six1-Eya2 inh | BAZ2B block | HP1b chromo inh | G9a inh | CtBP-E1A inh | JMJD2A Tudor inh
Cc1cc(S(=O)(=O)Nc2noc3ccccc23)ccc1F | . | . | . | ? | . | .
NC(=O)Cc1nc2scc(-c3ccccc3)c2c(=O)[nH]1 | ? | . | . | 14µM | . | .
Cc1ccc(OCCn2c(-c3ccc(Br)cc3)nc3ccccc3c2=O)cc1C | / | . | . | . | / | .
COc1cccc(C2=Nn3c(nnc3-c3ccccc3OC)SC2)c1 | / | / | / | / | / | 79µM
CCOC(=O)c1ccc2c(c1)nc(SC(C)C(=O)NCC1CCCO1)n2CC (centres undefined) | . | . | . | .[12.7 µM] | / | .
CCc1ccc2oc(C(=O)NCC(c3ccc(Cl)cc3)N3CCOCC3)c(C)c2c1 (centres undefined) | / | . | . | . | / | .
CCC(Sc1nc(-c2ccccc2)cc(=O)[nH]1)C(=O)O (centres undefined) | . | . | . | . | . | .
Cn1c(N)cc(=O)[nH]c1=S | . | / | . | / | . | ?
COc1ccccc1-c1nnc(SCC#CCOC(=O)c2ccc(F)cc2)o1 | / | / | / | / | / | .
O=C(NC1CCCC1)C(c1ccccc1)n1c(CSCCOc2ccccc2)nc2ccccc21 (centres undefined) | . | / | / | / | . | /
CCCC(=O)Nc1ccccc1C(=O)OCc1cc(=O)n2nc(C(C)C)sc2n1 | / | . | . | . | / | .
N#C/C(=C\c1ccc(-c2ccc(C(=O)O)cc2)o1)c1nc2ccccc2[nH]1 | . | . | ? | . | ? | 89.1µM
O=c1cc(SCc2ccccc2)nc[nH]1 | . | / | . | / | . | ?
CCN(CC)CCNC(=O)c1ccc(Cn2c(SCc3ccccc3)nc3cccnc32)cc1 | / | . | . | . | / | .
O=C1CCCN1CCC1CCN(C2CC(=O)N(c3ccc(Cl)cc3)C2=O)CC1 (centres undefined) | . | . | . | 11.2µM | . | .
COc1ccc(S(=O)(=O)n2nc(OC(C)=O)cc2N(C(C)=O)C(C)=O)cc1 | . | . | . | .[12.7 µM] | . | .
Cc1cccn2c(=O)c(C=O)c(Sc3ncccn3)nc12 | . | . | . | 40µM | . | .
CC(C)(C)c1ccc(-c2nnc3sc(-c4ccncc4)nn23)cc1 | . | . | . | 2.5µM | . | .
CCOc1ccc(NC(=O)CC2C(=O)N(c3ccccc3)C(=O)N2C2CCCCC2)cc1 (centres undefined) | / | . | . | . | / | .
Cc1cccc(S(=O)(=O)NCCc2ccccc2)c1 | . | . | . | . | . | .
COc1ccc(-n2c(Cc3cccn3C)nnc2SCC(N)=O)cc1 | . | . | . | 50.1µM | . | .
FC(F)(F)c1ccccc1NC(=S)N1CCCCCC1 | . | . | . | / | . | .
COc1ccccc1/C=C\C=N\n1c(-c2ccc(Cl)cc2)n[nH]c1=S | . | . | . | 4.5µM | . | .
O=C(OCCCCN1C(=O)c2ccccc2C1=O)c1n[nH]c2ccccc12 | . | . | . | 50.1µM | . | ?
OCCN1CCN(Cc2ccc3ccccc3c2)CC1 | . | 50µM | ? | / | . | 20µM
SMILES | Six1-Eya2 inh | BAZ2B block | HP1b chromo inh | G9a inh | CtBP-E1A inh | JMJD2A Tudor inh
Cc1cc2n(n1)SC(Nc1cc(Cl)ccc1Cl)N2 (centres undefined) | . | . | . | 7.94µM | . | .
CCOC(=O)c1c(CSc2ccccc2)n(C)c2cc(Br)c(O)c(CN(C)C)c12 | . | ? | ? | 40µM | . | ?
COc1ccc(/C=N/NC(=O)CSCC(=O)Nc2ccccc2)cc1 | . | . | . | . | . | .
COc1ccc(C(=O)c2ccc(OC)c3cccc(O)c23)cc1OC | . | ? | . | 56µM | . | ?
COc1ccc(C(=O)c2[nH]c(N)c(C(=O)NCCc3c[nH]c4ccccc34)c2-c2c(F)cccc2Cl)cc1 | . | / | / | / | . | /
S=c1oc(-c2ccncc2)nn1CCc1ccncc1 | . | 56µM | . | .[12.7 µM] | . | .
Cc1cccc(C)c1NC(=O)CN(C)C(=O)CSCc1c(C)noc1C | . | . | . | .[12.7 µM] | . | .
COc1cccc(C2=Nn3c(nnc3-c3cc(OC)ccc3OC)SC2)c1 | / | / | / | / | / | .
CC1CCC(C(C)C)C2=C1C(C#N)(C#N)C(C#N)(C#N)C(c1ccccc1)N2 (centres undefined) | . | ? | ? | 7.08µM | . | ?
CCn1ncc(Br)c1C(=O)Nc1sc2c(c1C(N)=O)CCC2 | . | . | . | .[2.33 µM] | . | .
COc1ccc(C2/C(=C(\O)c3ccc4c(c3)OCCO4)C(=O)C(=O)N2CCCn2ccnc2)cc1 (centres undefined) | . | ? | . | ? | . | .
C[C@H](NC(=O)Nc1cccc(Br)c1)C(=O)O | . | . | . | ? | . | .
O=C(C=Cc1ccccc1)CC(c1ccccc1)N1CCOCC1 (centres undefined) | . | / | . | / | . | .
CCN(CC)S(=O)(=O)c1ccc2c(c1)c(=O)c(C(=O)N1CCN(c3cc(C)ccc3C)CC1)cn2C | / | / | . | . | / | .
CC(=O)N1CCN(C(=O)c2ccc3c(c2)S(=O)(=O)c2ccccc2C3=O)CC1 | . | . | . | . | . | .
CCOC(=O)c1c(C)oc2ccc(O)c(CN3CCCCC3)c12 | . | . | . | .[12.7 µM] | . | .
O=C1NN(c2cccc(Br)c2)C(=O)/C1=C/c1cccs1 | . | ? | . | ? | . | ?
COc1cccc(CN2CCN(C(=O)c3ccc(-c4ccccc4)cc3)CC2)c1 | . | 50.1µM | 31.6µM | 12.6µM | . | 2.24µM
CCCC1=Nc2cc(C(=O)N3CCCC3)ccc2Sc2ccc(C)cc21 | . | ? | . | . | . | 17.8µM
CCOc1ccc(N/C(C)=C\C(=O)c2ccc3c(c2)OCCO3)cc1 | . | 25.1µM | . | / | . | ?
CC(C)c1ccc(/C=N/n2c(-c3ccccc3)n[nH]c2=S)cc1 | . | . | . | .[0.501 µM] | / | ?
O=C(NCc1ccco1)c1ccc(-c2ccc(Cl)cc2)o1 | . | ? | . | 50.1µM | . | .
C=CCN(c1ccccc1)S(=O)(=O)c1cccc(C(=O)NC2CCC(O)CC2)c1 (centres undefined) | . | . | . | ? | . | .
Cc1ccc(-c2cnc(SCC(=O)N3CCCc4ccccc43)n2C)cc1 | . | 28µM | ? | 11µM | ? | ?
